Our source for the Potency values is PubChem BioAssay (Tox21).

Inconclusive results are not listed. Entries that show only a call come without a potency. Activity calls are given as the source filed them. Calls follow the shape of the dose curve; as a rule, active = well fitted cell-killing curve with a large enough effect in the repeat runs; inconclusive = weak or mixed curves, or effect the other way; inactive = flat fitted curve, though single readings scatter.

A short description of assay [1]: cAMP Responsive Elements (CRE) small molecule antagonists, cell-based qHTS assay: qHTS cell viability counter screen (AID 2060913). Also: nearly all actives have a fitted effect of over 40% in size. To be noted: CRE-bla HEK293T viability, CellTiter-Glo luminescence, 5 h; series mostly up to 92.4 µM. The method, boiled down: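 CRE-bla HEK293T cells (2,000/well, 18 h) given compound plus NKH477 0.25 uM final for 3 h at 37C; viability counter-screen by CellTiter-Glo luminescence in same wells after 30 min.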
For orientation: In qHTS, concentration-response curves come from the screen itself.

Assay [2] is described as follows: cAMP Responsive Elements (CRE) small molecule agonists, cell-based qHTS assay: qHTS cell viability counter screen (AID 2060914). Also: nearly all actives have a fitted effect of over 50% in size. Also: potency is read from the fitted curve at half-maximal effect. As to conditions: CRE-bla HEK293T viability, CellTiter-Glo luminescence, 5 h; series mostly up to 92.4 µM. The method, boiled down:
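In the same wells as the reporter read, viability of CRE-bla HEK 293T cells was quantified by CellTiter-Glo luminescence after a 3 h compound exposure.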

As for `CCCCNS(=O)(=O)c1ccc(C)cc1`, the Potency entry in assay [1] and in assay [2] was “inactive” each time.
Turning to `FC(F)(F)c1ccccc1`, the Potency entry in assay [1] and in assay [2] was “inactive” in each case.
With `CCOC(C)=O`, the Potency entry in assay [1] is “inactive”. Also, the Potency in assay [2] is 24.5 µM (active).
As to `Cc1ccccc1`, the Potency result in assay [1] and in assay [2] was “inactive” in each case.
Turning to `CCC(C)(O)CCC=C(C)C` (configuration not stated), the Potency result in assay [1] and in assay [2] was “inactive” each time.
Take `CCn1nc(C(=O)O)c(=O)c2cc3c(cc21)OCO3`: the Potency entry in assay [1] and in assay [2] was “inactive” throughout.
With `CC(=O)Nc1cccc(N)c1`, the Potency result in assay [1] and in assay [2] was “inactive” each time.
`CC1CC(OC(=O)C(O)c2ccccc2)CC(C)(C)N1C` (configuration not stated): the Potency result in assay [1] and in assay [2] was “inactive” throughout.
On to `O=C(Oc1ccccc1)c1ccccc1C(=O)Oc1ccccc1`, for which the Potency entry in assay [1] and in assay [2] was “inactive” each time.
On to `CC(C)c1cc(C(C)C)cc(C(C)C)c1`, for which the Potency result in assay [1] and in assay [2] was “inactive” throughout.
Take `NCCC(O)(P(=O)(O)O)P(=O)(O)O`: the Potency result in assay [1] and in assay [2] was “inactive” throughout.
For `Cc1noc(NS(=O)(=O)c2ccc(N)cc2)c1C`, the Potency entry in assay [1] and in assay [2] was “inactive” each time.
As to `CN1CCCN=C1COC(=O)C(O)(c1ccccc1)C1CCCCC1` (configuration not stated), the Potency entry in assay [1] and in assay [2] was “inactive” in each case.
Regarding `COc1ccc(-c2ccc3cc(C(=O)O)ccc3c2)cc1C12CC3CC(CC(C3)C1)C2`, the Potency result in assay [1] and in assay [2] was “inactive” each time.
Turning to `Cc1ccccc1N1CCN(CCc2nnc3n2CCCC3)CC1`, the Potency result in assay [1] and in assay [2] was “inactive” in each case.
As to `CCN1CCC[C@H]1CNC(=O)c1c(O)c(Cl)cc(Cl)c1OC`, the Potency result in assay [1] and in assay [2] was “inactive” in each case.
As to `Nc1ccc(S(=O)(=O)Nc2ccccc2)cc1`, the Potency entry in assay [1] and in assay [2] was “inactive” each time.
With `Clc1cccc(-c2cc(Cl)cc(Cl)c2)c1`, the Potency result in assay [1] and in assay [2] was “inactive” throughout.
Regarding `OCCN(CCO)CCN(CCO)CCO`, the Potency result in assay [1] and in assay [2] was “inactive” throughout.
Regarding `C=C(C)C1CC=C(C)C(O)C1` (configuration not stated), the Potency entry in assay [1] and in assay [2] was “inactive” each time.
For `C=CCn1c(=O)n(CC=C)c(=O)n(CC=C)c1=O`, the Potency entry in assay [1] and in assay [2] was “inactive” in each case.
